Source: PubChem BioAssay (NCI)
The panel holds about 83,000 compounds, 20% with a hit somewhere; the sample as a whole holds those more often.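 Assay: single dose, 48 h. Readout: percent growth (0 = no net growth; negative = cell death). Active: <10.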 A number with no mark means an inactive call. Active and inactive are the calls of the source.

Assays:
Assay in all cases: NCI-60 one-dose screen, 48 h (100 = growth as untreated, 0 = no growth, -100 = all killed)
NCI-H460 lung = details: 10 µM unless noted
786-0 renal = details: 10 µM unless noted
COLO 205 colon = details: 10 µM
MALME-3M melanoma = details: 10 µM unless noted
SF-295 CNS = details: 10 µM unless noted
SF-539 CNS = details: 10 µM unless noted
HT29 colon = details: 10 µM unless noted
SK-MEL-5 melanoma = details: 10 µM unless noted
SK-MEL-2 melanoma = details: 10 µM unless noted
UO-31 renal = details: 10 µM unless noted
TK-10 renal = details: 10 µM unless noted
ACHN renal = details: 10 µM unless noted
A498 renal = details: 10 µM unless noted
HL-60(TB) leukemia = details: 10 µM unless noted
MOLT-4 leukemia = details: 10 µM
T-47D breast = details: 10 µM unless noted
SW-620 colon = details: 10 µM unless noted
UACC-257 melanoma = details: 10 µM unless noted
HCC-2998 colon = details: 10 µM unless noted
RXF 393 renal = details: 10 µM unless noted

Compound | growth (NCI-H460 lung) | growth (786-0 renal) | growth (COLO 205 colon) | growth (MALME-3M melanoma) | growth (SF-295 CNS) | growth (SF-539 CNS) | growth (HT29 colon) | growth (SK-MEL-5 melanoma) | growth (SK-MEL-2 melanoma) | growth (UO-31 renal) | growth (TK-10 renal) | growth (ACHN renal) | growth (A498 renal) | growth (HL-60(TB) leukemia) | growth (MOLT-4 leukemia) | growth (T-47D breast) | growth (SW-620 colon) | growth (UACC-257 melanoma) | growth (HCC-2998 colon) | growth (RXF 393 renal)
C[C@]12CC[C@@H]3c4ccc(OC(=O)Cc5ccc(N(CCCl)CCCl)cc5)cc4CC[C@H]3[C@@H]1CC[C@@H]2OC(=O)Cc1ccc(N(CCCl)CCCl)cc1 | 125% | 110% | 104% | 113% | 103% | 103% | 117% | 87% | -3.92% (active) | 82.7% | 120% | 109% | 121% | 108% | 104% | 121% | 103% |  |  | 
CCC(C)[C@H]1O[C@]2(C=C[C@@H]1C)C[C@@H]1C[C@@H](C/C=C(\C)[C@@H](OC3C[C@H](OC)C(O[C@H]4C[C@H](OC)[C@@H](O)[C@H](C)O4)[C@H](C)O3)[C@@H](C)/C=C/C=C3\CO[C@@H]4[C@H](O)C(C)=C[C@@H](C(=O)O1)[C@]34O)O2 (stereo partly drawn) | -34.5% (active) | 0.269% (active) | -64.5% (active) |  | -41.9% (active) | -71.6% (active) | -63.6% (active) | -79.2% (active) | -57.2% (active) | 10.1% | 13.7% | -95.1% (active) | -24.9% (active) | -26.2% (active) | -26.6% (active) | 0.0336% (active) | -72% (active) | -17.1% (active) | -49% (active) | 
C=CCc1ccc(OC(=O)Cc2ccccc2)c(OC)c1 | 105% | 99.2% | 103% | 86.8% | 95.7% | 97.8% | 115% | 102% | 80.6% | 77.1% | 110% | 110% | 97.4% |  |  | 106% | 106% | 120% | 95.8% | 110%
CC1(C)N=C(N)N=C(N)N1c1ccc(CCCCc2ccc(S(=O)(=O)F)cc2)c(Cl)c1 | 10.7% | 22.1% | 33.2% | 44.3% | 3.69% (active) | 22.9% | 8.74% (active) | 16.6% | 30.6% | 59.9% | 23% | 22.1% | 37.3% | 19.2% | 18.2% | -0.711% (active) | 17.2% | 30.9% | 35.5% | 43.1%
CC(=O)C1CCC2C3CC=C4CC(OC(=O)Cc5ccc(N(CCCl)CCCl)cc5)CCC4(C)C3CCC12C (stereo not drawn) | 101% |  |  | 109% | 108% | 79.5% | 83.2% | 94.5% | 106% | 109% | 113% | 100% | 105% | 101% | 73% | 105% | 101% | 116% | 93.7% | 108%
CC12CCC(=O)C=C1CCC1C2CCC2(C)C(C(=O)COC(=O)Cc3ccc(N(CCCl)CCCl)cc3)CCC12 (stereo not drawn) | 40.5% | 93.7% | 88.5% | 168% | 74.5% | 63% | 88.5% | 85% | 20.6% | 72.8% | 112% | 40.3% | 69.8% | 26.7% | 49.5% | 89.2% | 75.6% |  | -28.3% (active) | 
NC(=O)NC(=O)CI | 106% | 88% | -62.4% (active) | -43.6% (active) | 119% | 109% | 99.1% | 93.9% | 92.1% |  | 88.6% | 84.7% | 97.9% | 98.3% | 13.8% | 8.8% (active) | 27.6% | 79.1% | 113% | 65%
